# Source: PubChem BioAssay
# Calls of active or inactive are those of the source.
# Key:
# [1] = test system: Human papillomavirus type 1a protein E7 (residues 44-93); experiment: HPV1a E7 fragment binders on microarrays, primary screen, biochemical, small-molecule microarray, residues 44-93, 635 nm fluorescence (AID 1108); details: small-molecule microarray binding, fluorescence 635 nm; higher = more signal;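 note: E7 fragment applied at 1 µg/mL in TBST for 1 h at 4 C; score combines spot fluorescence with its signal to noise ratio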
# [2] = modulators of HCV replicon luciferase signal, primary screen, HCV replication inhibitor project, Huh7 cells, luciferase reporter (AID 1109); details: 48 h, higher = more signal;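 note: huh7 hepatoma cells harbouring a luciferase neomycin HCV replicon reporter; luciferase luminescence as measure of HCV replicon replication; test concentration not given here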
# [3] = biological target: Left-right determination factor 2 (Homo sapiens) (UniProt O00292); experiment: LEFTY2 binders on small-molecule microarrays, primary screen, biochemical, small-molecule microarray, 635 nm fluorescence scan (AID 1110); details: LEFTY2 binding, higher = more signal
# [4] = biological target: Calmodulin-1 (Homo sapiens) (UniProt P0DP23); experiment: CALM1 binders on microarrays, EGTA buffer, profiling panel, biochemical, small-molecule microarray, Cy5-labelled CALM1 (AID 1111); details: Cy5-CALM1 binding fluorescence, higher = more signal;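 note: labelled calmodulin applied in Tris saline Tween buffer holding calcium plus EGTA and DTT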
# [5] = biological target: Calmodulin-1 (Homo sapiens) (UniProt P0DP23); experiment: calcium-bound CALM1 binders on microarrays, profiling panel, artefact control for SMM control-protein annotation, biochemical, small-molecule microarray, Cy5-labelled CALM1, plus calcium (AID 1112); details: Cy5-CALM1 binding fluorescence, higher = more signal;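 note: score merges spot fluorescence with signal to noise from triplicate slides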
# [6] = small-molecule microarray binders of probe aWnt5a, primary screen, biochemical, biotinylated probe, 635/667 nm fluorescence (AID 1113); details: higher = more signal;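 note: score merges 667 nm fluorescence intensity with signal-to-noise per printed feature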
# [7] = small-molecule microarray binders of probe aShh, primary screen, biochemical, biotinylated probe, 635/667 nm fluorescence (AID 1114); details: higher = more signal;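 note: probe is biotin-labelled aShh protein from a stem cell growth factor screen; measures binding of labelled protein to compounds printed on the slide; score merges feature fluorescence at 667 nm with signal-to-noise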
# [8] = small-molecule microarray binders of probe aNog, primary screen, biochemical, biotinylated probe, 635/667 nm fluorescence (AID 1115); details: higher = more signal;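 note: probe is biotinylated aNog protein used at 0.15 µg/mL for 1 h at 4 C; z-score combines 667 nm fluorescence of each spot with its signal to noise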
# [9] = biological target: Torsin-1A-interacting protein 1 (Homo sapiens) (UniProt Q5JTV8); experiment: LAP1 binders from COS7 cell lysate, primary screen, small-molecule microarray, 635/667 nm fluorescence (AID 1116); details: COS7-hLAP1 lysate binding, 635 nm fluorescence, higher = more signal
# [10] = biological target: Alpha-bungarotoxin (Bungarus multicinctus) (UniProt P60615); experiment: alpha-bungarotoxin binders on microarray, profiling panel, artefact control for SMM control protein annotation, biochemical, small-molecule microarray, Alexa647 label, 635/667 nm fluorescence (AID 1117); details: alpha-BTX-A647 binding fluorescence, higher = more signal
# Albumin (Bos taurus) = Albumin (Bos taurus) (UniProt P02769); experiment: bovine serum albumin binders on microarray, profiling panel, artefact control for SMM control protein annotation, biochemical, small-molecule microarray, Alexa647 label, 635/667 nm fluorescence (AID 1118); details: BSA-A647 binding, fluorescence 635 nm, higher = more signal;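 note: score merges 667 nm emission intensity and signal-to-noise per printed compound spot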
# [11] = small-molecule microarray binders of probe aXIP, primary screen, biochemical, NeuroSMM set, 635/667 nm fluorescence (AID 1119); details: higher = more signal, called active from +8 up or from −8 down;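 note: probe is the protein aXip251-270 applied at 1 µg/mL to compound-printed slides; binding of probe to printed compounds measured as 667 nm fluorescence plus signal to noise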
# [12] = small-molecule binders of probe aNOTCH3, primary screen, biochemical, small-molecule microarray, 635/667 nm fluorescence (AID 1120); details: higher = more signal;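 note: probe is a biotin-tagged antibody raised against NOTCH3 rather than NOTCH3 protein; score merges spot fluorescence near 667 nm with spot signal to noise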
# [13] = small-molecule binders of probe aNOTCH2, primary screen, biochemical, small-molecule microarray, 635/667 nm fluorescence (AID 1121); details: higher = more signal;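 note: score merges feature fluorescence read at 667 nm with its signal to noise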
# [14] = biological target: Carbonic anhydrase 2 (Homo sapiens) (UniProt P00918); experiment: CAII small-molecule binders, profiling panel, biochemical, small-molecule microarray, Alexa647-labelled CAII (AID 1122); details: CAII-A647 binding fluorescence, higher = more signal
# [15] = COS7 lysate on small-molecule microarray, probe aHis, 635 nm (AID 1123); details: COS7 cell lysate, fluorescence, higher = more signal;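 note: z-score combines 667nm fluorescence intensity with signal-to-noise per printed compound spot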
# [16] = compound binding in COS7 lysate, probe aLAP1, primary screen, cell lysate, small-molecule microarray (AID 1124); details: probe aLAP1, fluorescence, higher = more signal;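 note: lysate comes from COS7 cells expressing LAP1 and is applied at 0.3 µg/mL; score merges spot fluorescence near 667 nm with signal-to-noise over triplicate slides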
# Sam68 (KHDRBS1) = experiment: Sam68 small-molecule binders, primary screen, biochemical, small-molecule microarray, 635 nm fluorescence (AID 1125); details: small-molecule microarray binding, higher = more signal;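 note: score merges 667 nm channel intensity with signal to noise over triplicate slides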
# [17] = test system: Chordin-like protein 2 (CHRDL2); experiment: CHRDL2 small-molecule binders, primary screen, biochemical, small-molecule microarray, 635 nm fluorescence (AID 1126); details: small-molecule microarray binding, fluorescence 635 nm; higher = more signal;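 note: printed compound slides probed with Chrdl2 protein at 4 µg/mL for 1 h at 4 C; score merges 667 nm emission intensity with signal to noise over three replicate slides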
# [18] = biological target: Concanavalin-A (Canavalia ensiformis) (UniProt P02866); experiment: ConA small-molecule binders, primary screen, artefact control for SMM control protein annotation, biochemical, small-molecule microarray, Alexa647 label, 635 nm (AID 1127); details: ConA-A647 binding fluorescence, higher = more signal;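 note: z combines 667 nm emission intensity with signal-to-noise across three replicate slides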
# Chain of Concanavalin-A (Canavalia ensiformis) (P02866 whole entry, looked up): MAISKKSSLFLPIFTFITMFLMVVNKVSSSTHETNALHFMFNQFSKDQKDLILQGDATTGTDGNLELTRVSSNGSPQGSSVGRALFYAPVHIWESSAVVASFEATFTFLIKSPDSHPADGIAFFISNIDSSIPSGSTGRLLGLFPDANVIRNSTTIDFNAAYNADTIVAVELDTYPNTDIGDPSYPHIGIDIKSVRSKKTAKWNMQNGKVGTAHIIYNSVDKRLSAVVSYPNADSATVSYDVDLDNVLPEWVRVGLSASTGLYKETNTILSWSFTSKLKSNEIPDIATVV
# Chain of Albumin (Bos taurus) (P02769 whole entry, looked up): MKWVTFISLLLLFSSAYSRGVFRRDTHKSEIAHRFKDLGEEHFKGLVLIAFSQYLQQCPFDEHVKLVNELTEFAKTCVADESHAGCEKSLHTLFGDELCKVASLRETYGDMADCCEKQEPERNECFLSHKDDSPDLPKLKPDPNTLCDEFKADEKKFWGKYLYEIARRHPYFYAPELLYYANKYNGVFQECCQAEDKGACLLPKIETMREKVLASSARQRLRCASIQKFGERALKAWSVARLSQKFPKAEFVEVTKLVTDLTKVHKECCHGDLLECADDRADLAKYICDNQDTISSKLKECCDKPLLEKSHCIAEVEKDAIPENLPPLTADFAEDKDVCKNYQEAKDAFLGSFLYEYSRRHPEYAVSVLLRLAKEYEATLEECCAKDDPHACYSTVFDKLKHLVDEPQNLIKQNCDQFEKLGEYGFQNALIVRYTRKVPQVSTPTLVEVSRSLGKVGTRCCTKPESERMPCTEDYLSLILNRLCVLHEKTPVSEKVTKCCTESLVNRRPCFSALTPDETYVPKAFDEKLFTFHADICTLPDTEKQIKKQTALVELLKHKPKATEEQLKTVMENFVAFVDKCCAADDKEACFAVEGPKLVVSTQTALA
# Chain of Alpha-bungarotoxin (Bungarus multicinctus) (P60615 whole entry, looked up): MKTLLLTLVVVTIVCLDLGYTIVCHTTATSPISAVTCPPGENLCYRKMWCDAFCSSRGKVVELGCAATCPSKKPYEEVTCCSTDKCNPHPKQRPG
# Chain of Torsin-1A-interacting protein 1 (Homo sapiens) (Q5JTV8 whole entry, looked up): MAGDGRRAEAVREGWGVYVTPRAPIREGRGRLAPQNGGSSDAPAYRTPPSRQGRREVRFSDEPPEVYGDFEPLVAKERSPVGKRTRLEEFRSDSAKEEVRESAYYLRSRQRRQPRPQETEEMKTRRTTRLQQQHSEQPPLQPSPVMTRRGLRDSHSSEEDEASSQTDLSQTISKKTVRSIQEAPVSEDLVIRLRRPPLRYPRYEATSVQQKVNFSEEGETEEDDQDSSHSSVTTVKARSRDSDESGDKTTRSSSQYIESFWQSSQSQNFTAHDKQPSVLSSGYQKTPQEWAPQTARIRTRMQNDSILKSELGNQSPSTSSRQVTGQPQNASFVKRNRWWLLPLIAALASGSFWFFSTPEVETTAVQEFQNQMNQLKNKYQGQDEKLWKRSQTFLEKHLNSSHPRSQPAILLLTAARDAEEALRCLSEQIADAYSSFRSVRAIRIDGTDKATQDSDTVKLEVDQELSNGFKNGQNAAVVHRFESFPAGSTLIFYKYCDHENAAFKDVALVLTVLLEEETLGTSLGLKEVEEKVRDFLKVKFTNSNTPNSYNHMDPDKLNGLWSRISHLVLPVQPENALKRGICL
# Chain of Left-right determination factor 2 (Homo sapiens) (O00292 whole entry, looked up): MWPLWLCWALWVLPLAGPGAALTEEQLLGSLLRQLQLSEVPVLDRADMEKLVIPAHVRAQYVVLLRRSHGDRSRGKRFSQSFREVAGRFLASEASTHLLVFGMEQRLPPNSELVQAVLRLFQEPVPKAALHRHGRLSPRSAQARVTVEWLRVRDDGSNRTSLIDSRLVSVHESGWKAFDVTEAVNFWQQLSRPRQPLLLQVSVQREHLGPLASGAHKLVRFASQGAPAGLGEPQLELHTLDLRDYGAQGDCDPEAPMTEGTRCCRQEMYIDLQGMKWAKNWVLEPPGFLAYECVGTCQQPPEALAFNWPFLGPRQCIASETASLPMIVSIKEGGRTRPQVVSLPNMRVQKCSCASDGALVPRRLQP
SMILES,composite z-score [1],z-score [2],composite z-score [3],composite z-score [4],composite z-score [5],composite z-score [6],composite z-score [7],composite z-score [8],composite z-score [9],composite z-score [10],composite z-score (Albumin (Bos taurus)),composite Z-score [11],composite z-score [12],composite z-score [13],composite z-score [14],composite z-score [15],composite z-score [16],composite z-score (Sam68 (KHDRBS1)),composite z-score [17],composite z-score [18]
COc1ccc(CCNC(=O)[C@@]2(c3ccc([N+](=O)[O-])cc3)CC(=O)N(C(C)C)[C@@H]2c2ccc(CO)cc2)cc1,0.0008,-0.309,-1.6,-0.63,-0.0462,-0.129,0.0557,0.132,0.228,-0.631,0.0638,0.265 (inactive),-0.331,-0.154,0.748,0.462,0.451,-0.549,-2.5,-0.895
O=C1C[C@@](C(=O)NCCN2CCOCC2)(c2ccc([N+](=O)[O-])cc2)[C@@H](c2ccc(CO)cc2)N1C1CCCCC1,1.39,-0.867,1.06,0.502,-0.142,0.0621,0.171,0.924,1.6,0.571,-0.218,-0.346 (inactive),0.0597,0.188,0.656,1.79,0.596,1.17,0.395,1.06
COc1cccc([C@H]2N[C@H](C(=O)O)CC[C@@H]2C)c1,0.0991,0.53,0.0589,0.0938,0.334,-0.131,-0.458,-0.339,0.0026,0.396,-0.207,-0.269 (inactive),-0.15,-0.129,0.0689,-0.146,-0.283,0.0672,0.135,0.334
C=C(/C(=C/C[C@@H](OC(=O)c1ccncc1)c1ccc(CO)o1)c1cnc2ccccc2c1)C(C)C,-1.09,-1.05,0.846,1.64,-0.116,-0.124,-0.0626,0.221,1.36,0.474,0.485,0.0431 (inactive),0.0225,-0.132,0.557,0.606,0.367,1.3,1.21,1.17
C=CCNC(=O)[C@H]1[C@@H]2C(=O)O[C@@H](c3ccccc3)[C@@H](c3ccccc3)N2[C@@H](c2ccccc2OCCO)[C@]12C(=O)N(C(=O)OCCOC)c1ccc(C#CCNC(N)=O)cc12,0.0146,-1.08,0.398,1.63,0.559,-0.124,-0.0011,0.672,1.23,1.81,0.676,-0.0888 (inactive),0.0379,-0.101,0.555,1.94,1.3,1.29,-0.246,1.14
Cc1ccc(N2C(=O)c3ccccc3[C@](C)(C(=O)NCC(C)C)[C@@H]2c2ccc(CO)cc2)nc1,-1.1,0.324,-0.337,-0.584,-1.07,-0.0405,-0.0257,-0.172,-0.367,-0.809,-1.09,0.917 (inactive),-0.278,-0.126,0.265,0.437,-0.115,-0.68,-0.233,-1.92
O=C(NCc1ccccc1)[C@@]1(Cc2ccccc2)COC(c2ccc(OCCCO)cc2)=N1,1.4,-3.29,-0.702,0.588,0.687,-0.128,-0.0337,0.597,1.57,1.71,0.48,-0.179 (inactive),0.0539,-0.0063,0.504,1.71,0.144,0.682,-0.594,0.865
O=C(NCc1ccccc1)[C@@]1(CCS(=O)(=O)c2ccccc2)COC(c2ccc(OCCCO)cc2)=N1,0.623,-1.71,-0.0893,2.16,1.11,0.111,0.504,1.85,1.95,3.73,0.514,0.294 (inactive),0.291,0.0539,0.808,3.01,0.72,1.3,-0.696,1.17
O=C1c2ccccc2[C@](Cc2ccccc2I)(C(=O)NCc2ccccc2)[C@H](c2ccc(CO)cc2)N1Cc1ccccc1C(F)(F)F,-0.32,0.344,-1.38,-0.027,0.988,-0.148,-0.0146,1.06,-0.08,-0.442,0.609,-0.342 (inactive),-0.253,-0.11,0.631,1.37,0.595,0.514,-1.84,-0.32
Cc1ccc(S[C@]2(C(=O)O)CC(=O)N(Cc3cc(C(F)(F)F)cc(C(F)(F)F)c3)[C@@H]2c2ccc(CO)cc2I)cc1,-0.0997,-1.39,-2.05,-0.279,0.74,-0.0824,0.0767,0.181,0.598,-0.206,0.372,1.54 (inactive),-0.243,-0.154,0.0858,0.0199,-0.439,0.456,-1.02,0.226
CCN1C(C)=C(C(=O)OC)[C@@H](c2ccccc2)N2C(=O)[C@](O)(C(=O)OC)[C@@H](c3ccccc3)C(C(C)=O)=C12,-0.0269,-0.279,0.784,-0.693,-0.0342,-0.0125,-0.262,0.19,0.0025,-0.576,-0.647,0.319 (inactive),0.641,-0.0483,0.916,-0.0995,-0.141,-0.0684,0.708,-1.15
